Bioassay records from PubChem BioAssay.
Most compounds without a hit are left out; they make up all but 7.9% or so of the library.
SW480 rereplic: A quantitative high throughput screen for small molecules that induce DNA re-replication in SW480 colon adenocarcinoma cells; SW480 DNA re-replication, Hoechst DNA content imaging, 48 h; Potency, µM (top dose mostly 46.1 µM), for the others: at the highest dose re-replication activation, actives largely listed as activators; actives 1.8% (n = 340,000); AID 624297, 2012; further: % of control where 0% means no effect; nearly all actives have a fitted effect of over 55% in size
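Image-based DNA-content assay: after two days of treatment, nuclei were labelled with the DNA dye Hoechst and imaged, and hits were compounds raising the count of nuclei showing high fluorescence intensity.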
KB-V1 MDR tox: qHTS assay for MDR1-selective chemotherapeutics: Primary screen using the drug-selected MDR subline cells KB-V1; KB-V1 MDR cells viability, CellTiter-Glo, 72 h; Potency, µM (doses to about 46.1 µM), actives largely listed as cytotoxic; actives 3.4% (n = 400,000); AID 1347076, 2019; further: on the % scale 0 is the no-effect control and ±100 the full control effect; nearly all actives have a fitted effect of over 60% in size
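KB-V1, DMEM (no phenol red) + 10% FBS; cpd pin-transferred, titration series; 72 h, 37 degrees C; CellTiter-Glo, luminescence. Data normalized, curve-fit.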
KB-3-1 cytotox: qHTS assay for MDR1-selective chemotherapeutics: Primary screen using the parental adenocarcinoma cell KB-3-1; KB-3-1 viability, CellTiter-Glo ATP luminescence, 72 h; Potency, µM (titrated, usually from 46.1 µM), usual class: cytotoxic; actives 1.4% (n = 400,000); AID 1347075, 2019; further: on the % scale 0 is the no-effect control and ±100 the full control effect; nearly all actives have a fitted effect of over 60% in size
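KB-3-1 cells, DMEM (no phenol red) + 10% FBS; compound by pin transfer, 72 h, 37 °C. Readout: CellTiter-Glo luminescence after 10 min. Data normalized, curve-fitted.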
HT1080-NT tox: qHTS for induction of synthetic lethality in tumor cells producing 2HG: qHTS for the HT-1080-NT fibrosarcoma cell line | AID 686970, 2013 | HT-1080-NT fibrosarcoma viability, CellTiter-Glo ATP luminescence, 48 h | actives 1.6% (n = 360,000) | Potency, µM (top dose mostly 46.1 µM), for inactives: at the highest dose activity, negative = less viability, actives largely listed as cytotoxic;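 further: NT is the 2HG producing partner of a matched IDH1 knockdown line; 0% = DMSO-treated cells and -100% = media-only wells without cells; nearly all actives have a fitted effect of over 55% in size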
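Viability by CellTiter-Glo luminescence after 48 h compound exposure at 37C of HT-1080-NT cells (750/well, RPMI, 5% FBS). % activity scaled between DMSO wells and medium-only wells, then curve-fitted and categorized by curve class.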
MCF10A rerep: A quantitative high throughput screen for small molecules that induce DNA re-replication in MCF 10a normal breast cells | MCF 10A DNA re-replication, Hoechst nuclear intensity, 48 h | Potency, µM (series often up to 46.1 µM), for inactives: at the top dose activity, positive = re-replication, usual class: activators | actives 2.9% (n = 350,000) | AID 624296, 2012; further: % of control where 0% means no effect; nearly all actives have a fitted effect of over 50% in size
HT1080 IDH1KD tx: qHTS for induction of synthetic lethality in tumor cells producing 2HG: qHTS for the HT-1080-IDH1KD cell line; Potency, µM (highest dose often 46.1 µM), without a hit: at the highest dose activity, negative = toxicity, hits mostly cytotoxic; actives 2% (n = 360,000); HT-1080 IDH1 knockdown viability, ATP luminescence, 48 h;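 further: 0% = DMSO wells and -100% = cell-free medium wells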
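% activity derives from luminescence (CellTiter-Glo), normalised to DMSO and no-cell wells. HT-1080-IDH1KD cells, 750/well, had 48 h compound exposure at 37 °C.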
* hit, by the source's call; i = inactive; ? = inconclusive; nt = not tested or not shown; [ ] = dose if it differs, or a comment. The call rests on the fitted dose curve; in most records, active means well fitted curve in the direction sought with a large enough effect; inconclusive means small, poorly fitted or top-dose-only effect, or another doubt; inactive means no such curve, though single readings can be large; an effect the other way counts as inactive or inconclusive. Potency means the concentration at half of the fitted maximal effect.

SMILES	SW480 rereplic	KB-V1 MDR tox	KB-3-1 cytotox	HT1080-NT tox	MCF10A rerep	HT1080 IDH1KD tx
COc1cc2c(cc1OC)C(c1ccc(-c3ccc(Cl)cc3Cl)o1)=NCC2	?	2.59µM*	23.1µM*	?	?	23.1µM*
COc1ccccc1NC(=O)CSC1=Nc2ccccc2N=C(c2ccc(F)cc2)C1	nt	?	i	nt	nt	nt
CCOC(=O)c1oc2ccc(S(=O)(=O)N3CCC(C)CC3)cc2c1C	1.2%	16.4µM*	i	7.9%	16.3%	2.5%
Cn1c(=O)c2[nH]c(Br)nc2n(C)c1=O	0.4%	nt	nt	nt	-3.0%	nt
COc1ccc(-c2noc(C3CCCN(C(=O)c4ccccc4)C3)n2)cc1 (centres undefined)	5.1%	i	i	?	-1.4%	-23.0%
CC(=O)N(c1cc(C)ccc1C)c1ccccc1[N+](=O)[O-]	9.6%	i	i	-17.8%	14.1%	-7.8%
O=C(O)C1(C(=O)O)CCC1.[NH2-].[NH2-].[Pt+2]	-0.9%	nt	nt	nt	0.3%	nt
CCCc1cc(=O)n2nc(N3CCC(C(=O)N4CCN(c5ccc(OC)cc5)CC4)CC3)sc2n1	-1.2%	i	i	?	12.3%	13µM*
CCc1ccc(NC(=O)COC(=O)c2ccccc2OCC(=O)N(C)C)cc1	nt	i	i	nt	nt	nt
Cc1ccc(NCc2nnc(SCC(=O)N3c4ccccc4Sc4ccccc43)o2)c(C)c1	-126.8%	6.51µM*	i	3.1%	-1.1%	-1.0%
CC(C)N(C)c1ncnc2c1ncn2[C@H]1CN(C2CCCC2)C[C@@H](CO)O1	nt	i	i	0.2%	nt	18.5%
C=CC(=O)N1C/C(=C/c2ccc(Cl)cc2)C(=O)/C(=C\c2ccc(Cl)cc2)C1	1.46µM*	i	?	5.8µM*	?	2.91µM*
Cc1ccc(C(=O)/C=C/c2cn(CC(O)CN3CCc4ccccc43)c3ccccc23)cc1 (centres undefined)	nt	i	?	nt	nt	nt
Cc1nn(CC(=O)Nc2ccc(C(C)C)cc2)c(C)c1[N+](=O)[O-]	79.0%	i	i	6.7%	-4.7%	5.1%
CN(Cc1cn(C)c2ccccc12)C(=S)Nc1cc(F)cc(F)c1	-57.4%	18.4µM*	?	1.2%	-64.9%	0.0%
COCCNC(=O)C1(C)Cc2c(-c3ccc4c(c3)OCO4)ccnc2O1 (centres undefined)	nt	i	?	?	nt	18.4µM*
CCNC(=S)N1CCN(c2ccccn2)CC1	0.1%	i	i	19.9%	-3.7%	16.6%
COc1cccc(/C=C(/C(=O)OCC(=O)NC2CCCC(C)C2C)c2ccccc2)c1 (centres undefined)	-16.2%	i	i	?	18.4µM*	?
Cc1ccc(Cl)cc1N1CCN(CCCNC(=O)C2COc3ccccc3C2)CC1 (centres undefined)	nt	i	20.6µM*	nt	nt	nt
COc1ccc(NC(=O)CCc2c(C)nn(-c3ccc(N4CCOCC4)nn3)c2C)cc1Cl	nt	i	i	nt	nt	nt
COc1ccc(/C=N/NC(=O)c2sccc2C)c2ccccc12	?	i	i	-18.8%	11.6µM*	-15.6%
CC(NC(=O)CN(C)Cc1nc2ccccc2c(=O)[nH]1)c1ccccc1 (centres undefined)	-9.7%	i	i	5.7%	-0.3%	8.0%
c1ccc(CCNc2nc3ccccc3s2)cc1	-3.1%	18.4µM*	i	?	?	?
COc1ccc(C(=O)O/N=C(\N)Cc2ccc(Cl)cc2)cc1OC	?	?	?	14.6µM*	?	?
CC1(C(=O)NCc2cccc(Cl)c2)Cc2c(-c3ccccc3)ccnc2O1 (centres undefined)	nt	i	i	-23.7%	nt	?
SMILES	SW480 rereplic	KB-V1 MDR tox	KB-3-1 cytotox	HT1080-NT tox	MCF10A rerep	HT1080 IDH1KD tx
CCCOc1ccc(C2C(=O)N(C3CCCCCC3)CC(=O)N2Cc2ccco2)cc1OC (centres undefined)	8.1%	1.3µM*	i	-11.8%	9.4%	-6.8%
CC(C)c1ccc(Nc2nc(Cl)nc(NCc3ccco3)n2)cc1	5.8µM*	i	?	?	23.1µM*	?
CC(O)(c1ccc(F)c(F)c1)c1nc(-c2cccc(C(F)(F)F)c2)cs1 (centres undefined)	nt	i	i	?	nt	?
Cc1nc2ccc(NC(=O)c3ccc(Cl)c(NC(=O)c4cccs4)c3)cc2s1	-8.5%	23.1µM*	i	-15.1%	1.8%	-17.7%
Cc1cc(C)c2cc3c(N)c(C(=O)N4CCOCC4)sc3nc2c1	1.4%	i	i	0.4%	-2.2%	-5.9%
COC(=O)N/N=C\c1ccccc1OC/C=C/c1ccccc1	16.4µM*	i	i	?	?	?
CC(C)c1ccc(CC(=O)N2CCC2(C)C(=O)Nc2ccccc2)cc1 (centres undefined)	nt	i	i	-7.1%	nt	-18.9%
O=C1c2[nH]nc(-c3ccccc3O)c2C(c2ccc(F)cc2)N1Cc1ccco1 (centres undefined)	?	6.51µM*	?	?	?	?
O=C1NN(c2ccccc2)C(=O)/C1=C/c1ccc(Sc2ccc(Cl)cc2)o1	29.4%	i	i	-9.2%	4.61µM*	-6.3%
Cc1[nH]n2c(=O)cc(C(C)(C)C)nc2c1-c1ccccc1	?	?	7.31µM*	-26.2%	?	?
Cc1ccc(C)c(NC(=O)CSc2nnc([C@@H]3CCCN3C(=O)OC(C)(C)C)o2)c1	0.2%	i	i	-3.6%	-3.0%	-2.0%
Cn1c(CC(O)c2nc3ccccc3n2C)nc2ccccc21 (centres undefined)	nt	i	i	11.9%	nt	-0.9%
COc1ccc(CC(=O)Nc2ccc(OC)nc2)cc1	5.8%	i	i	16.7%	-2.8%	16.1%
CCCC(=O)N(c1ccc2oc(C)c(C(C)=O)c2c1)S(=O)(=O)c1ccc(CC)cc1	nt	2.91µM*	3.66µM*	nt	nt	nt
Cc1ccc(C(=O)Nc2ccc(Cl)cc2C)c(Cl)c1	3.4%	16.4µM*	i	19.7%	11.1%	-1.9%
COc1ccc(OC)c(S(=O)(=O)N2CC=C(c3c(C)n(CC(=O)N4CCCC4)c4ccccc34)CC2)c1	nt	i	i	nt	nt	nt
Cc1ccc(-c2cc(C(=O)N/N=C/c3ccccc3O)n[nH]2)o1	3.26µM*	?	?	?	18.4µM*	?
